Experimental data from PubChem BioAssay.
Results filed as inconclusive are left out. The source made the active and inactive calls.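 Rule for the calls, unless noted: active = RAM network inhibition above 8.4% in each of two replicates, 3 SD over the compound average; inconclusive = above 8.4% inhibition in only one replicate; inactive = 8.4% inhibition or less in each replicate.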

How the values were obtained:
[1] = reduced viability of SK-BR-3 breast cancer cells – cell-based, 24 h, human, pilot screen (AID 572;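 active = viability at or below 10% of carrier control in both of two separate runs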;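 note: compound exposure lasted between 18 and 24 h rather than exactly 24 h; 100% = carrier-treated control wells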); conditions: SK-BR-3 viability, CellTiter-Glo luminescence, at 10 µM, stronger effect = lower value
[2] = HUVEC growth inhibition – cell-based, human, primary screen (AID 575;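 active = viability at or below 30% in both replicate assays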;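 note: 100% = median of untreated cell wells with 0.1% DMSO on each plate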); conditions: HUVEC proliferation, CellTiter-Glo luminescence, 72 h; at 10 µM; stronger effect = lower value
[3] = H69AR cell proliferation blockers – human, duplicate replicates, primary screen (AID 580;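 active = viability at or under a set limit in both replicates, limit being median viability minus 3 SD, cut at about 48% in these data, passing the limit was not always enough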;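 note: 100% = mean luminescence of untreated wells and 0% = no signal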); conditions: H69AR lung tumor cells viability, ATP luminescence, 72 h; at 10 µM; stronger effect = lower value
[4] = MRP1 drug-resistance reversers in H69AR cells – cell-based, doxorubicin co-treatment, pilot screen (AID 601;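 active = viability loss from added drug above about 55%, and viability with drug at most 40%, in both replicates, limit read from the data, passing the limit was not always enough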); conditions: CellTiter-Glo, 72 h, at 10 µM; for differential viability (reversal): stronger effect = higher value
[5] = yeast transport mutant growth inhibition pilot in 384-well plates, post-Golgi transport modulator project (AID 636; in the data active = inhibition above about 31%); conditions: absorbance 615 nm, about 18 h, stronger effect = higher value
[6] = growth suppression of yeast trafficking mutant, preliminary HTS, modulators of trafficking downstream of Golgi apparatus project, 1536-format plate, OD 615 nm (AID 637; in the data active = inhibition above about 30%); conditions: yeast transport mutant growth, absorbance 615 nm, 18 h; stronger effect = higher value
[7] = S. cerevisiae growth inhibition in permissive medium (OD615), pilot counter-assay for S. cerevisiae lifespan shortening project, permissive growth control (AID 705;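 active = growth inhibition above 25% in both replicates, a cutoff set 3 SD above the mean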); conditions: OD615, 24 h, at 10 µM, stronger effect = higher value
[8] = S. cerevisiae growth inhibition in restrictive medium, OD615, pilot screen, restrictive growth control, yeast lifespan reduction project (AID 706;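 active = growth inhibition above a set limit, 3 SD over mean compound inhibition, in both replicates, cut at about 43% in these data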;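 note: modified DeaD lifespan yeast strain shifted to restrictive glucose medium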); conditions: OD615, 48 h, at 10 µM, stronger effect = higher value
[9] = doxorubicin toxicity protection in MRP-1 cells – H69AR cells, CellTiter-Glo, duplicate, MRP-1 activator project, pilot screen (AID 807;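 active = viability increase at or above a cutoff of the median across tested compounds plus 3 SD, cut at about 8.5% in these data, passing the limit was not always enough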;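 note: compound pretreatment 18-22 h then 72 h combined with doxorubicin; 0% = doxorubicin alone and 100% = vehicle without doxorubicin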); conditions: H69AR viability with doxorubicin, CellTiter-Glo luminescence; at 10 µM; stronger effect = higher value
[10] = viability of HCT116 without oncogenic beta-catenin – human colon tumor cells, pilot screen (AID 823;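 active = cell viability at or below a set limit in both duplicate runs, the limit being the all-compound median minus 4 SD, cut at about 23% in these data, passing the limit was not always enough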;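 note: 0% = wells killed by 20 µM Hyamine and 100% = untreated DMSO cell wells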); conditions: HCT116 beta-catenin knockout viability, CellTiter-Glo, 60 h; at 10 µM; stronger effect = lower value
[11] = viability of PTEN-null HCT116 cells – cell-based, HCT116 clonal line, CellTiter-Glo, pilot screen (AID 824;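 active = viability at or below 27.92% in each of two runs, the all-compound median minus 4 SD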;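 note: 0% = 20 µM Hyamine control and 100% = vehicle cell control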); conditions: HCT116 PTEN-deleted viability, 60 h, at 10 µM, stronger effect = lower value
[12] = RAM pathway blockade in budding yeast – dse1pr::URA3 reporter, 5-FOA selection, pilot screen (AID 869;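 active = inhibition over a set limit, the all-compound mean plus 3 SD, in both replicate runs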;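 note: 0% = DMSO wells with no growth and 100% = 10 µM 1-NA-PP1 with full growth; RAM network block rescues cells from 5-FOA so hits raise OD615 growth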); conditions: S. cerevisiae dse1pr::URA3 5-FOA growth, OD615, 2 d; at 10 µM; stronger effect = higher value; strain carries analog-sensitive mutant Cbk1 kinase
[13] = RAM signaling pathway blockade in yeast – S. cerevisiae, Pdr1DBD-CYC8 efflux-inhibited sensitized strain, primary screen (AID 1298);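 note: 0% = DMSO untreated cells without growth and 100% = 10 µM 1-NA-PP1 full growth; higher means more yeast growth rescued from 5-FOA killing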; conditions: S. cerevisiae cbk1-as DSE1-URA3 strain, 5-FOA growth OD615, 2 d; at 50 µM; stronger effect = higher value
[14] = H69AR cells + 2 uM doxorubicin, measured here: viability with 2 uM doxorubicin, stronger effect = lower value
[15] = H69AR cells, compound alone cytotoxicity

SMILES	viability [1]	viability [2]	viability [3]	differential viability (reversal) ([4]; H69AR cells + 2 uM doxorubicin)	viability [4, 14] [%]	viability [4, 15] [%]	inhibition [5]	inhibition [6]	growth inhibition [7]	growth inhibition [8]	viability increase [9]	viability [10]	viability [11]	inhibition [12]	RAM network inhibition [13]
Cn1c(=O)c2c(nc(CN3CCc4ccccc4C3)n2Cc2cccc(Cl)c2)n(C)c1=O	95% (inactive)	45.5% (inactive)	31.2% (active)	12.7% (inactive)	18.5	31.2	-3.2% (inactive)	-1.33% (inactive)	-8.07% (inactive)	-5.74% (inactive)	-7.3% (inactive)	42.6% (inactive)	47.6% (inactive)	-0.785% (inactive)	4.55% (inactive)
O=C(CCC(=O)OCC(=O)c1ccccc1)NC1CCCCC1	68% (inactive)	108% (inactive)	101% (inactive)	14.9% (inactive)	86.1	101	-7.33% (inactive)	-5.82% (inactive)	-6.58% (inactive)	-5.45% (inactive)	-0.49% (inactive)	93.6% (inactive)	95.6% (inactive)	-0.295% (inactive)	5.37% (inactive)
O=C(c1ccco1)c1nnn(Cc2ccccc2)c1-c1ccccc1	107% (inactive)	102% (inactive)	85.1% (inactive)	3.42% (inactive)	81.7	85.1	-2.93% (inactive)	-4.73% (inactive)	-6.81% (inactive)	-8.41% (inactive)	-2.38% (inactive)	93.5% (inactive)	99.1% (inactive)	2.21% (inactive)	-0.25% (inactive)
OC(CNCCc1ccccc1)c1ccccc1 (stereo not given)	101% (inactive)	101% (inactive)	91.2% (inactive)	9.8% (inactive)	81.4	91.2	-5.07% (inactive)	2.36% (inactive)	-6.34% (inactive)	-6.08% (inactive)	-0.36% (inactive)	95.4% (inactive)	94.1% (inactive)	0.865% (inactive)	0.66% (inactive)
Cn1c(CSc2nc3ccccc3s2)nnc1SCC(=O)NCCN1CCOCC1	75% (inactive)	97.6% (inactive)	98.5% (inactive)	-3.51% (inactive)	102	98.5	2.67% (inactive)	10% (inactive)	7.95% (inactive)	32.4% (inactive)	-3.43% (inactive)	92.9% (inactive)	86.7% (inactive)	0.27% (inactive)	3.17% (inactive)
O=C(O)CC(C(=O)Nc1cccc(C(F)(F)F)c1)C1CCCO1 (stereo not given)	76% (inactive)	108% (inactive)	97.6% (inactive)	3.26% (inactive)	94.3	97.6	-3.33% (inactive)	-8% (inactive)	-10.5% (inactive)	-6.54% (inactive)	1.01% (inactive)	104% (inactive)	100% (inactive)	-0.115% (inactive)	2.56% (inactive)
